# Test results reported in PubChem BioAssay AID504521 (NMMLSC, 2011).
# The other results are listed elsewhere or left out. A number with no mark means an inactive call.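 Rule for the calls: active = compounds whose bead fluorescence drops by more than 37 kMESF across the dose range, marking them as dye quenchers; inactive = the rest.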
# Test: aptamer fluorescence quenchers, flow cytometry – biochemical, cherry pick 1, bead-based flow cytometry, artefact control for GRK2 RNA aptamer inhibitor project, dose response (AID 504521)
# Conditions: Fluorescent RNA aptamer beads, quenching, active compounds read high
compound,measurement,value
COc1ccc(N2C(=O)/C(=C/c3ccco3)C(=O)NC2=S)cc1,fluorescence change (kMESF span),12 kMESF
